PostGolgi yeast: growth inhibition of a yeast mutant, post-Golgi transport screen; post-Golgi transport phenotypic cell assay; AID 739; actives 0.9% (n = 98,000); inhibition, % at 10 µM;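 also: yeast cells grown in 1536-well plates; yeast grown about 18 h at 30C before absorbance read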
PostGolgi ctrl: inhibits growth of the yeast control strain; inhibition, % at 10 µM; efflux-deficient yeast background strain, growth absorbance A615, 16 h; actives 5% (n = 98,000)
CYP2C9 activ: activators of human CYP2C9; recombinant CYP2C9, luciferin-H conversion, luminescence; hits give high values; factor 1 = untreated enzyme, 0 = blocked; activation factor at 5 µM; P11712; actives 1.4% (n = 96,000); AID 1024;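 active = activation factor of 2 or more for CYP2C9 at a 5 µM dose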;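 also: 0 = sulfaphenazole-blocked wells and 1 = vehicle-only wells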
CYP2C19 act: activators of human cytochrome P450 2C19. activation factor at 5 µM. recombinant CYP2C19, luciferin-H EGE luminescence; hits give high values; 0 = fully inhibited enzyme, 1 = untreated enzyme. P33261. AID 1025. 96,000 tested, under 10 active;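 active = activation factor of at least 2 at 5 µM in the primary screen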;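 also: 0 = wells with 2.5 mM tranylcypromine and 1 = vehicle-only wells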
Target sequence (P33261 whole entry, looked up): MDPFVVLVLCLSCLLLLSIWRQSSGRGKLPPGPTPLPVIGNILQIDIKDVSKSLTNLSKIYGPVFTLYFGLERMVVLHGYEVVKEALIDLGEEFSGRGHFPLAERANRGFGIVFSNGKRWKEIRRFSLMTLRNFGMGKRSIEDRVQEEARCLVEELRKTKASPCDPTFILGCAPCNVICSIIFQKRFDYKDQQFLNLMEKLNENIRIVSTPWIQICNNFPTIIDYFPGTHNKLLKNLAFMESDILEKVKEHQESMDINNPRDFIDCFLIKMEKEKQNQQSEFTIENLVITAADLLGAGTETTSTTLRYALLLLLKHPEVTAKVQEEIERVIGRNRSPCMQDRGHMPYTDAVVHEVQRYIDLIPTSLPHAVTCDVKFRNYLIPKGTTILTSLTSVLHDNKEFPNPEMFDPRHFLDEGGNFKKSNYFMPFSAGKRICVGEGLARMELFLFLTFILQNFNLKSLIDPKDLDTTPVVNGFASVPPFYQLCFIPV
CYP2C9 inh: human CYP2C9 inhibition; P11712; CYP2C9 Supersomes, luciferin-H conversion, luminescence; inhibition, % at 5 µM; actives 20% (n = 96,000);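 active = blocking of liver enzyme CYP2C9 beyond about 50% at 5 µM, limit read from the data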
CYP2C19 inh: human CYP2C19 inhibition; P33261; CYP2C19 Supersomes, luciferin-H EGE luminescence, 30 min; inhibition, % at 5 µM; actives 21% (n = 96,000); AID 778;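 active = CYP2C19 inhibition above a set limit at 5 µM in the primary screen, cut at about 50% in these data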;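 also: plate controls were negative control wells for no effect and 2.5 mM tranylcypromine positive control for full effect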
* = called active by the depositor. This is a sample that favours compounds with a hit; in the whole collection about 32% have one here. Rule as the data show it, unless noted: active = inhibition above about 30%; inactive = the rest.

What do the screens show for `O=S(=O)(c1ccc(Oc2ccc(-c3nnco3)cc2)nc1)N1CCC(Cc2ccccc2)CC1`?
PostGolgi yeast: -10; PostGolgi ctrl: -1; CYP2C9 activ: 0.4; CYP2C19 act: 0.9; CYP2C9 inh: 58*; CYP2C19 inh: 15

What do the screens show for `CCCCC(=O)Nc1ccc(C(=O)Nc2nnc(COC)s2)cc1`?
PostGolgi yeast: -2; PostGolgi ctrl: 0; CYP2C9 activ: 0.7; CYP2C19 act: 0.9; CYP2C9 inh: 29; CYP2C19 inh: 10

What do the screens show for `O=C(CSc1nc(-c2ccccc2)cc(=O)[nH]1)NCc1ccc2c(c1)OCO2`?
PostGolgi yeast: 1; PostGolgi ctrl: -3; CYP2C9 activ: 0; CYP2C19 act: 1; CYP2C9 inh: 96*; CYP2C19 inh: -5

What do the screens show for `O=C(NCc1n[nH]c(=S)n1-c1ccccc1)c1ccc(S(=O)(=O)N2CCOCC2)cc1`?
PostGolgi yeast: 0; PostGolgi ctrl: 3; CYP2C9 activ: 1; CYP2C19 act: 1; CYP2C9 inh: -2; CYP2C19 inh: 0

What do the screens show for `CC(C)Cc1nnc(NC(=O)CSc2nc(N)cc(=O)[nH]2)s1`?
PostGolgi yeast: 2; PostGolgi ctrl: 3; CYP2C9 activ: 1.3; CYP2C19 act: 1.1; CYP2C9 inh: -26; CYP2C19 inh: -6

How did CCOC(=O)c1csc(NC(=O)c2ccccc2)n1 do in these assays?
PostGolgi yeast: -4; PostGolgi ctrl: 15; CYP2C9 activ: 0.6; CYP2C19 act: 0.3; CYP2C9 inh: 43; CYP2C19 inh: 74*

What do the screens show for `CCC(C)C(NC(=O)C1CCC(C)CC1)C(=O)NCc1ccccn1` (configuration not stated)?
PostGolgi yeast: 5; PostGolgi ctrl: 5; CYP2C9 activ: 1; CYP2C19 act: 1; CYP2C9 inh: -1; CYP2C19 inh: -4

Results for COc1ccc(C(C)=O)cc1CN(C)C ?
PostGolgi yeast: 2; PostGolgi ctrl: 2; CYP2C9 activ: 1.2; CYP2C19 act: 1.1; CYP2C9 inh: -19; CYP2C19 inh: -10

What do the screens show for `Cc1cc(N2CCN(C3CCCC3)CC2)n2ncc(-c3ccccc3)c2n1`?
CYP2C9 activ: 0.2; CYP2C19 act: 0.3; CYP2C9 inh: 76*; CYP2C19 inh: 72*

What do the screens show for `N#Cc1c(N)c(C(=O)c2ccccc2)n2c1CCC2`?
PostGolgi yeast: 2; PostGolgi ctrl: -4; CYP2C9 activ: 1.1; CYP2C19 act: 0.5; CYP2C9 inh: -15; CYP2C19 inh: 51*

Results for CC1CC(NS(=O)(=O)c2cccs2)CC(C)(C)C1 (configuration not stated) ?
PostGolgi yeast: -3; PostGolgi ctrl: 15; CYP2C9 activ: 0.6; CYP2C19 act: 0.5; CYP2C9 inh: 38; CYP2C19 inh: 53*

What do the screens show for `C=CCn1c(COc2ccccc2)nnc1SCC(=O)Nc1ccc2c(c1)OCCO2`?
PostGolgi yeast: -8; PostGolgi ctrl: 1; CYP2C9 activ: 0.8; CYP2C19 act: 0.8; CYP2C9 inh: 23; CYP2C19 inh: 19

What do the screens show for `COc1ccc(NS(=O)(=O)c2ccc(NC(=O)c3cnn4c(C(F)F)cc(-c5ccc(C)cc5)nc34)cc2)cc1`?
PostGolgi yeast: -10; PostGolgi ctrl: 0; CYP2C9 activ: 0.4; CYP2C19 act: 0.8; CYP2C9 inh: 60*; CYP2C19 inh: 17

How did COC(=O)c1ccccc1S(=O)(=O)Nc1ccc(OC)nc1 do in these assays?
PostGolgi yeast: 26; PostGolgi ctrl: -3; CYP2C9 activ: 0.8; CYP2C19 act: 0.2; CYP2C9 inh: 23; CYP2C19 inh: 85*

Results for CC(=O)Oc1ccc2ccccc2c1C(NC(=O)Cc1ccccc1)c1ccccc1Cl (configuration not stated) ?
PostGolgi yeast: 3; PostGolgi ctrl: 15; CYP2C9 activ: 0.5; CYP2C19 act: 0.4; CYP2C9 inh: 48; CYP2C19 inh: 63*

How did CCOC(=O)COc1ccc(-c2nnc(-c3ccccc3)o2)cc1 do in these assays?
PostGolgi yeast: -13; PostGolgi ctrl: 4; CYP2C9 activ: 0.9; CYP2C19 act: 0.6; CYP2C9 inh: 13; CYP2C19 inh: 39

What do the screens show for `Cc1cccc(Cn2cnc3c(nnn3Cc3ccc(F)cc3)c2=O)c1`?
PostGolgi yeast: 0; PostGolgi ctrl: 11; CYP2C9 activ: 2.5*; CYP2C19 act: 0.4; CYP2C9 inh: -153; CYP2C19 inh: 58*

What do the screens show for `CC(C)C[C@H](NC(=O)OC(C)(C)C)c1nnc(SCc2cccc(F)c2)o1`?
PostGolgi yeast: -12; PostGolgi ctrl: 3; CYP2C9 activ: 0.9; CYP2C19 act: 0.7; CYP2C9 inh: 8; CYP2C19 inh: 35

Compound activity (PubChem)
